This is a sample that favours compounds with a hit; in the whole collection about 7.3% have one here.
SNCA expr inhib = Primary qHTS assay for inhibitors of alpha-synuclein gene (SNCA) expression; Potency, µM (series often up to 57.2 µM), without a hit: top-dose activity change, negative = inhibition, most hits filed as inhibitors; HEK-293 SNCA-luciferase knock-in, luminescence, 24 h; 140,000 tested, 0.17% active; AID 1671194, 2021;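 also: potency is read from the fitted curve at half-maximal effect; plate controls were DMSO cells for no effect and cell-free wells for full effect; nearly all actives have a fitted effect of over 45% in size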
HEK293 viab = GF-AFC viability counterscreen for inhibitors of alpha-synuclein gene (SNCA) expression; HEK-293-SNCA-luc viability, GF-AFC fluorescence, 24 h; Potency, µM (series often up to 57.1 µM), without a hit: top-dose activity change, negative = cytotoxicity, usual class: cytotoxic; 150,000 tested, 0.12% active;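 also: potency is read from the fitted curve at half-maximal effect; 0% = DMSO-treated cells and -100% = medium-only wells without cells; nearly all actives have a fitted effect of over 30% in size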
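HEK-293-SNCA-luc cells (1500/well) plated 24 h, then exposed 24 h to a dilution series; GF-AFC added 30 min at 37C, fluorescence 405/540 nm; normalised to medium-only and DMSO wells, Hill fit.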
3T3 cytotox = Cytotoxic Profiling in NIH 3T3 Cell Line of Diverse Libraries Using Quantitative High-Throughput Screening | NIH 3T3 viability, CellTiter-Glo ATP luminescence, 48-72 h | Potency, µM (doses to about 96.7 µM), inactives show at the top dose activity change, negative = cytotoxicity, usual class: inhibitors | 94,000 tested, 4.3% active; also: potency is read from the fitted curve at half-maximal effect; nearly all actives have a fitted effect of over 55% in size
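Cells were seeded at 400 per well, treated with pin-transferred compound, and kept 48 or 72 hr at 37 °C before CellTiter-Glo addition and luminescence imaging of cellular ATP.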
HEK cytotox = Cytotoxic Profiling in HEK 293 Cell Line of Diverse Libraries Using Quantitative High-Throughput Screening; HEK 293 viability, ATP luminescence (CellTiter-Glo), 48-72 h; Potency, µM (series often up to 115 µM), for the others: top-dose activity change, negative = cytotoxicity, usual class: inhibitors; 94,000 tested, 6.6% active; AID 1345083, 2018; also: potency is read from the fitted curve at half-maximal effect; nearly all actives have a fitted effect of over 60% in size
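Cells seeded first (HEK 293, 250 cells/well), then compound added by pintool. Incubation ran 48 or 72 hr at 37 degree Celsius. CellTiter-Glo was added and luminescence imaged after 10 min at room temperature.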
IP6K1 inhibitor = Primary qHTS assay for small molecule inhibitors of Inositol hexaphosphate kinase 1 (IP6K1); IP6K1 kinase, ADP-Glo luminescence, 2 h; active compounds read low; AID 1645851, 2021; activity change, % (series mostly up to about 58 µM); Inositol hexakisphosphate kinase 1 (Homo sapiens), Q92551; 140,000 tested, 0.81% active; in the data active = activity change below about -25%
Target sequence (Q92551 whole entry, looked up): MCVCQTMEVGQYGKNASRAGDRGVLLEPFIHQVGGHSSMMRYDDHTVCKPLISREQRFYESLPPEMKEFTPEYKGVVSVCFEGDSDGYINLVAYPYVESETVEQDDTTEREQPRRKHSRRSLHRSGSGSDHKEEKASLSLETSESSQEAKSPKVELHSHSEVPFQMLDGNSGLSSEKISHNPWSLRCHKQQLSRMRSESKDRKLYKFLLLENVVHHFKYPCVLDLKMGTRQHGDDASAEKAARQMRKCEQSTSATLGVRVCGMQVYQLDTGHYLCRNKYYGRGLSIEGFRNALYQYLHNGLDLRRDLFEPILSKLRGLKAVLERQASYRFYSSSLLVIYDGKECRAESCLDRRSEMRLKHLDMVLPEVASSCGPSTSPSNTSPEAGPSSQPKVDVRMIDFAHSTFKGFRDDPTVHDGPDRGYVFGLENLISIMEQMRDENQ
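ADP-Glo luminescence measures ADP made by human IP6K1 during a 2 h RT reaction with ATP/IP6 (mix at 1.3 mM/130 uM); top library doses 57.5 and 19.1 uM final.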
Luciferase inh = Firefly luciferase inhibition profiling of diverse chemical library using quantitative high-throughput screening | Luciferin 4-monooxygenase (Photinus pyralis), P08659 | purified P. pyralis luciferase, luminescence, biochemical | Potency, µM (doses to about 115 µM), actives largely listed as inhibitors | 76,000 tested, 2.5% active; also: potency is read from the fitted curve at half-maximal effect; nearly all actives have a fitted effect of over 65% in size
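Biochemical qHTS: compound (6-point titration) added to 10uM D-luciferin plus 10uM ATP in Tris acetate pH 7.5 buffer with Mg, Tween-20 and BSA, then purified enzyme at 10nM; light output imaged.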
The depositor's hits bear a star; i = inactive; ? = inconclusive; . = no result given; ! = a repeat was not active; [ ] = dose if it differs, or a comment. Unless noted, calls follow the shape of the dose curve; as a rule, active = well fitted curve in the direction sought with a large enough effect; inconclusive = small, poorly fitted or top-dose-only effect, or another doubt; inactive = no such curve, though single readings can be large; an effect the other way counts as inactive or inconclusive. Unless noted, % is scaled to controls: 0 for no effect and ±100 for the full control effect.

SMILES	SNCA expr inhib	HEK293 viab	3T3 cytotox	HEK cytotox	IP6K1 inhibitor	Luciferase inh
CC1=C[C@@H](CNCc2cccnc2)[C@H](C(C)C)C[C@H]1Cc1nnc(-c2ccc(N(C)C)cc2)o1	?	?	?	18µM*	7	i
COc1ccccc1-c1cnc(NC(=O)c2ccc(F)c(Cl)c2)c2c1CCO2	68%[87.6 µM]	-8%[87.6 µM]	?	?	-7	18µM*
O=C(c1cc2n(n1)CC(c1ccc(Cl)cc1)OC2)N1CCN(c2ccccc2)CC1 (configuration not stated)	-9%	-3%	?	?	12	i
c1cncc(-c2nc3ccncc3[nH]2)c1	4%[87.6 µM]	4%[87.6 µM]	?	?	1	i
CCN1C[C@H]2CN(C)c3ccccc3[C@@H]2N(C(=O)OCC(C)C)CCC1=O	-6%[25.6 µM]	-18%[23.9 µM]	?	?	15	.
O=C(c1ccc2cc[nH]c2c1)N1CCCC(Cc2noc(-c3cnccn3)n2)C1 (configuration not stated)	-7%	-15%	4%	-12%	0	i
COc1ccc(-c2cc(N3CCCC(NC(=O)c4cccc(C)c4)C3)n[nH]2)cc1 (configuration not stated)	17%	?	?	45µM*	0	10µM*
CN(Cc1ccccc1C(F)(F)F)C(=O)Cc1cccc(Cl)c1	-23%[87.6 µM]	-14%[87.6 µM]	?	79µM*	1	i
Cc1ccc(-c2cc(NC(=O)COc3ccc(Cl)c(C)c3)on2)cc1	-1%	11%	.	.	-1	.
COc1ccc(-c2nnc3n2CCN(C(=O)Nc2ccc(Cl)cc2)C3)cc1	12%	-19%	?	-7%	19	i
Cc1ccc2nc(C3CCCN(CC4CCCC4)C3)[nH]c(=O)c2c1 (configuration not stated)	?	-15%[87.6 µM]	?	71µM*!	24	i
c1ccc(CCc2nnc3n2CCNCC3)cc1	-8%	-3%	-1%	-9%	2	i
C#CCNC(=O)C1CCCN1Cc1ccc(-c2cc(C)cc(C)c2)cc1 (configuration not stated)	-7%	4%	?	45µM*	-6	.
Cn1cnc(S(=O)(=O)N2CC(c3nc(CCOCC4CC4)no3)C2)c1	-3%	1%	i	i	3	.
CC1=C[C@@H](CNC2CCOCC2)[C@H](C(C)C)C[C@H]1Cc1nc2ccccc2[nH]1	?	-27%[87.6 µM]	?	?	-10	i
O=C(Cc1cccc(Cl)c1)N1CCC(C(=O)N2CCC(N3Cc4ccccc4C3=O)CC2)CC1	-25%	3%	?	50µM*	12	.
O=C(NC1CCCC1)[C@@H]1CCCN1c1nccc(Nc2ccccc2Cl)n1	-5%	2%[12.5 µM]	?	?	-3	.
COCCN1CCCC2(CCN(C(=O)Cn3cccnc3=O)C2)C1=O (configuration not stated)	-24%	8%	1%	?	-4	i
C#CCNC[C@@H]1C=C(C)[C@H](Cc2nnc(-c3ccccc3F)o2)C[C@H]1C(C)C	?	?	?	71µM*	1	i
Cc1ccc2nc(NC(=O)C3CC(=O)N(c4n[nH]c5cccc(F)c45)C3)sc2c1 (configuration not stated)	?	-13%	32µM*	25µM*	0	i
CC(C)CNC(=O)N1CCCC(c2nc(CCOc3ccc(F)cc3)no2)C1 (configuration not stated)	70%	0%	?	40µM*	4	i
Cc1cc(C)c(CN2CCC(n3cc(C(C)(C)N)nn3)CC2)c(C)c1	?	-13%	79µM*	?	15	i
CSc1ccc(-c2cccc(C(=O)NCCN[S+](=O)([O-])c3c(C)noc3C)c2)cc1	-26%	-7%[12.5 µM]	?	?	-9	.
CC(C)c1cccc(NC(=O)C2CCN(C(=O)c3ncn4c3COC(c3ccc(F)cc3)C4)CC2)c1 (configuration not stated)	-14%	0%	-16%	?	2	i
CCN(CC)CC(=O)N1CCC(C(=O)Nc2ccc(-c3nc4ccccc4o3)cc2)CC1	77%	-21%	22µM*	22µM*	11	i
SMILES	SNCA expr inhib	HEK293 viab	3T3 cytotox	HEK cytotox	IP6K1 inhibitor	Luciferase inh
COCC(=O)N[C@H]1CC[C@]2(C)CC[C@@H]([C@H](C)C(=O)NCc3cccs3)[C@H](O)[C@H]2[C@@H]1C	5%	6%	-6%	-3%	-8	i
Cc1ccc(-c2cccc(CN3CCCC3C(=O)NCc3cccs3)c2)cc1Cl (configuration not stated)	.	.	16µM*	35µM*	-4	.
COc1ccc(C(=O)Nc2nc3c(s2)CCCC3)cc1Cl	6%	-13%	.	.	7	.
Cc1ccc(-c2cccc(CN3CCCC3C(=O)NCC3CC3)c2)cc1Cl (configuration not stated)	.	.	?	32µM*	5	.
CC(=O)N1CCC2(CC1)OC(=O)N(Cc1ccccc1)C2(C)c1cccnc1 (configuration not stated)	8%[87.6 µM]	2%[87.6 µM]	?	i	-15	i
Cc1nn2c(c1-c1ccccc1OCc1ccccc1)N(C(=O)c1cccnc1)CCC2	-20%[87.6 µM]	7%[87.6 µM]	?	-7%[172 µM]	8	i
Cc1ccc(CC(=O)N2CCC(c3n[nH]c(=O)n3-c3ccc(C)cc3)CC2)cc1	2%	-1%	?	4%	-5	i
Cc1cnc(CCNC(=O)c2nccn2C)n1Cc1ccccc1	0%	-24%	-32%	?	4	.
O=C(NCc1cccc(C(F)(F)F)c1)c1nc2sccn2c1-c1ccncc1	?	?	?	?	1	.
c1ccc(CN2Cc3[nH]cnc3C[C@H]2c2nc(-c3ccccn3)no2)cc1	60%[87.6 µM]	3%[87.6 µM]	-17%[174 µM]	-20%[172 µM]	25	i
COc1ccc(-c2cc(N3CCC(NC(=O)c4ccccc4)CC3)n[nH]2)cc1	-7%	-9%	?	?	-5	i
Cc1ccc(C2Cn3cnc(C(=O)N4CCC(C(=O)NCc5ccc(F)cc5)CC4)c3CO2)cc1 (configuration not stated)	125%	18%	i	8%	-11	35µM*

Screens: PubChem, National Center for Advancing Translational Sciences (NCATS)
